From ChEMBL document CHEMBL1157539, “Thousands of chemical starting points for antimalarial lead identification” (Nature, 2010)

test system: Plasmodium falciparum; experiment: GSK_TCMDC: Inhibition of Plasmodium falciparum 3D7 in whole red blood cells, using parasite LDH activity as an index of growth. Test compounds present at 2uM; type: functional

Compound	Inhibition [%]
Cc1cc(N[C@@H](Cc2ccccc2)C(=O)NCCCOC(C)C)nc(NCC2CCCCC2)n1.O=C(O)C(F)(F)F	94
CC(C)c1cccc(C(C)C)c1NC(=O)NNC(=O)c1ccc(CCN2CCC(c3nc(COCC(F)(F)F)c(-c4ccc(F)cc4)o3)CC2)cc1	88
O=C(NCCCCN1CCC(c2ccc([N+](=O)[O-])cc2)CC1)c1ccc(NC(=O)c2ccc(Cl)cc2)cc1	100
Oc1ccc(Cl)cc1-c1cc(C(F)(F)F)nc(-c2ccccc2)n1	99
N#Cc1ccc(N(CCNS(=O)(=O)c2cc(Br)c(Cl)s2)Cc2ccccc2C(F)(F)F)cc1C(F)(F)F	92
O=[N+]([O-])c1ccc(N/C(=N\c2ccccc2Br)NCCOc2ccccc2)c(O)c1	88
O=C(Cc1c[nH]cn1)Nc1cccc(-c2cccc(-c3nc4cc(F)ccc4[nH]3)c2)c1	100
Cc1ccccc1CNc1noc(-c2sccc2Br)n1	99
COc1ccc(-c2nc3cc4ccccc4nc3[nH]2)c(OCC(O)CNC(C)C)c1.Cl (stereo not given)	98
COc1cc2c(cc1OC)CN(c1cc(N)c3cc(OC)c(OC)cc3n1)CC2.CS(=O)(=O)O	100
CCCCn1c(Sc2ccc(C#N)c([N+](=O)[O-])c2)nnc1-c1cccc(Cl)c1	96
O=C(Nc1cc(C(F)(F)F)ccc1Cl)c1ccc(Cn2cc(Br)cn2)cc1	91
Cc1cc(N[C@@H](Cc2ccccc2)C(=O)NCCOc2ccccc2)nc(NCCc2ccc(F)cc2)n1.O=C(O)C(F)(F)F	99
CCOC(=O)c1ccc(Nc2cc(Nc3ccc(C(=O)OCC)cc3)nc(C)n2)cc1	99
Cc1nc(N)nc(N)c1OCCCCOc1ccccc1.Cl.O	94
Cc1cc(N[C@@H](Cc2ccccc2)C(=O)NCCc2ccccc2)nc(NCCc2cccs2)n1.O=C(O)C(F)(F)F	99
Cc1cc(N[C@@H](Cc2ccccc2)C(=O)Nc2ccccc2)nc(NCCc2ccccc2)n1.O=C(O)C(F)(F)F	100
CCOC(=O)c1c(CCc2ccc(C(F)(F)F)cc2)nc2c(c1-c1ccc(C(=O)N[C@@H](C)c3ccncc3)cc1)C(=O)N1CCC[C@@H]21	85
Br.C=CCc1cc(Br)ccc1OCCCON1C(N)=NC(N)=NC1(C)C	95
CC(=O)Nc1ccc(OCCCN(Cc2ccccc2OC(F)(F)F)c2ccc(C(F)(F)F)c(C#N)c2)c(Cl)c1	91

Compound	Inhibition [%]
COc1cc(C(=O)Nc2cccc(-c3nc4ccccc4[nH]3)c2)ccc1OC(C)=O	83
CCN1CCc2nc3ccccc3c(C(=O)Nc3ccc(C#N)cc3)c2C1	99
COc1ccc(COc2c(OC)cc(Cc3cnc(N)nc3N)cc2OC)cc1	90
O=C(Nc1ccc(Cl)cc1)Nc1ccc(-c2cccc(-c3nc4cc(F)ccc4[nH]3)c2)cc1	100
O=C(O)C(F)(F)F.c1cncc(CCNCc2cccc(-c3ccc(-c4nc5ccccc5[nH]4)s3)c2)c1	100
NC1CCN(c2nc(NCCCc3ccc(O)cc3)nc(NCc3ccccc3-c3ccccc3)n2)CC1.O=C(O)C(F)(F)F	100
COc1ccc(-c2cccc(NC(=O)c3cccc(C#N)c3)c2)cc1CN1CCCC1.O=C(O)C(F)(F)F	98
Cc1cccc(C(=O)Nc2ccnc(N3CCCN(Cc4cccc(O)c4)CC3)c2)c1.O=C(O)C(F)(F)F	84
Nc1c(Cl)cc(C(O)CNCCCCCOCCc2ccccc2)cc1C(F)(F)F (stereo not given)	99
CN1CCN(c2cc(NC(=O)Nc3cccc(Cl)c3Cl)ccc2Cl)CC1.Cl	100
Clc1ccc(-c2cc(-c3csc(NCCN4CCOCC4)n3)on2)c(Cl)c1	97
N#Cc1ccccc1Sc1ccccc1C(=O)Nc1ccc2ccccc2n1	92
Cl.ON=C1CCc2cc(-c3[nH]c(-c4cccc(OCCNCc5ccc(F)cc5)c4)nc3-c3ccncc3)ccc21	89
O=S(=O)(c1cccc(C(F)(F)F)c1)N1CCC(CO)(Cc2cccc(C(F)(F)F)c2)CC1	100
Cl.N=c1n(Cc2ccc(Cl)cc2)c2ccccc2n1CC(O)c1ccc(Cl)c(Cl)c1 (stereo not given)	98
Cc1[nH]c(C)c(-c2ccc(OCc3cc(F)cc(F)c3)nc2)c(=O)c1Cl	97
CN(C)CCNCc1ccc(-c2ccc(-c3nc4cc(F)ccc4[nH]3)cc2)cc1.O=C(O)C(F)(F)F	100
O=C(O)C(F)(F)F.c1cc(CNCCc2ccncc2)cc(-c2ccc(-c3nc4ccccc4[nH]3)s2)c1	100
COc1ccc(CN2CCCC(Nc3ccc(F)c(F)c3)C2)c(O)c1 (stereo not given)	95
Br.CCOC(=O)c1cc(Cl)ccc1OCCCON1C(=N)N=C(N)NC1(C)C	94
